Here are results for 29 molecules from PubChem BioAssay (NCI).

Holding throughout (assay): NCI-60 one-dose screen, 48 h (100 = growth as untreated, 0 = no growth, -100 = all killed)
Conditions in all cases: 10 µM unless noted

Assay [1] concerns BT-549 breast.
The subject of assay [2] is MDA-MB-435 melanoma.
Assay [3] has as its system MCF7 breast.
For assay [4], the system named is HCT-116 colon.
For assay [5], the system named is HCC-2998 colon.
Assay [6] relates to KM12 colon.
Assay [7] has as its system SW-620 colon.

Compounds without any hit were thinned out: in the full panel of roughly 83,000, 20% have a hit.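 Percent growth is the endpoint: 0 to 100 indicates growth inhibition (40 means 60% inhibition), 0 means no net growth, and negative values indicate cell death.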 Unmarked numbers belong to inactive results. The source made the active and inactive calls. The calls were made as follows: active = growth percent below 10; inactive = the rest.

As for `CCn1c(CN2CCN(Cc3ccccc3)CC2)nc2cc(NC(=O)c3cccs3)ccc21`, the growth in assay [1] is -30.9% (active); in assay [2], -89% (active); in assay [3] it was -88.1% (active); in assay [4] it was 0.264% (active); in assay [5] it was -88.9% (active); in assay [6] it was -93.5% (active).

`O=C1C(Cl)=C(N/N=c2/[nH][nH]/c(=N/NC3=C(Cl)C(=O)c4ccccc4C3=O)c3ccccc23)C(=O)c2ccccc21`: the growth in assay [1] is 83.1%; in assay [2], 102%; in assay [7], 60.6%; in assay [3], 54%; in assay [4] it was 61.8%; in assay [5], 93.9%. The growth in assay [6] was 18.5%.

As to `C/C(=N\NC(=S)Nc1ccccc1)c1ccccn1`, the growth is 40.2% in assay [1]; 59.6% in assay [2]; 35% in assay [7]; 18.7% in assay [3]; 6.94% (active) in assay [4]; 48.1% in assay [5]. In assay [6], the growth is 29.7%.

On to `CC(=O)c1ccc(Nc2nc(Cl)nc(Oc3c(Cl)cccc3Cl)n2)cc1`, for which the growth in assay [1] is 84.7%; in assay [2], 89.9%; in assay [7] it was 88.6%; in assay [3], 74.9%; in assay [4], 84.9%; in assay [5], 106%. The growth in assay [6] was 98%.

As to `C#CC[C@@H]1C[C@]2(C)[C@H]3CC=C4[C@H]5[C@@H](C)[C@H](C)CC[C@]5(C(=O)NCCCN5CCN(CCCN)CC5)CC[C@@]4(C)[C@]3(C)CC[C@H]2C(C)(C)[C@H]1OC(C)=O`, the growth was -3.81% (active) in assay [1]; -74.2% (active) in assay [2]; -75.8% (active) in assay [3]; -83.9% (active) in assay [4]; -34.1% (active) in assay [5].

As for `COc1cccc(Cn2c(-c3nonc3NC(C)=O)nc3ccccc32)c1`, the growth in assay [1] is 41.6%; in assay [2], -35% (active); in assay [7], 28.7%; in assay [3], 47.4%; in assay [4], 42.7%; in assay [5], 49.3%. Besides, the growth in assay [6] is 30.4%.

In the case of `CCCCCCCCCCCCCCCCCC1=NC(C)(C)CN1C(C)(C)CO`, the growth in assay [1] is 64.7%; in assay [2], -68.7% (active); in assay [7], -100% (active); in assay [3], -81% (active); in assay [4], -100% (active); in assay [5] it was -100% (active). In addition, the growth in assay [6] is -100% (active).

As for `Fc1[nH]nc2ccc([C@@H]3Nc4ccc5[nH]ncc5c4[C@H]4C5CCC(C5)[C@@H]34)cc12` (stereo partly drawn), the growth is 53.2% in assay [1]; -42.5% (active) in assay [2]; 21.2% in assay [3]; 21% in assay [4]; 58.2% in assay [5]; 20.7% in assay [6].

For `CCN(CC)CCCCCCCNc1cc(OC)cc2c(C)ccnc12`, the growth in assay [1] was 82.6%; in assay [2], 98.6%; in assay [7] it was 88.6%; in assay [3], 27.2%; in assay [4], 70.9%; in assay [5], 90.9%. Further, the growth in assay [6] was 89.9%.

Consider `O=C(C=P(c1ccccc1)(c1ccccc1)c1ccccc1)CCl`, for which the growth in assay [1] is -11.3% (active); in assay [2], -98.6% (active); in assay [7], -50.7% (active); in assay [3] it was -16.6% (active); in assay [4] it was -70.2% (active); in assay [5], -21.6% (active). In addition, in assay [6], the growth is 1.36% (active).

On to `O=C(C(Br)C(Br)c1ccccc1)C(Br)C(Br)c1ccccc1` (stereo not drawn), for which the growth is -82.8% (active) in assay [1]; -37.5% (active) in assay [2]; -71.1% (active) in assay [7]; -19.2% (active) in assay [3]; -99.5% (active) in assay [4]; -8.59% (active) in assay [5]. Moreover, the growth in assay [6] was -63.3% (active).

In the case of `CC(=O)O[C@H]1[C@H](CC#CC#CC[C@@H]2C[C@]3(C)[C@H]4CC=C5[C@H]6[C@@H](C)[C@H](C)CC[C@]6(C(=O)NCCCCCCCCN)CC[C@@]5(C)[C@]4(C)CC[C@H]3C(C)(C)[C@H]2OC(C)=O)C[C@]2(C)[C@H]3CC=C4[C@H]5[C@@H](C)[C@H](C)CC[C@]5(C(=O)NCCCCCCCCN)CC[C@@]4(C)[C@]3(C)CC[C@H]2C1(C)C`, the growth was 112% in assay [1]; 110% in assay [2]; 97.8% in assay [7]; 105% in assay [3]; 97.7% in assay [4]; 100% in assay [5]. In addition, in assay [6], the growth was 89.2%.

Turning to `CC(=O)c1nn(-c2ccccc2)/c(=N\N=C\c2coc3ccc(F)cc3c2=O)s1`, the growth was 105% in assay [1]; 103% in assay [2]; 98.7% in assay [7]; 90.3% in assay [3]; 96% in assay [4]; 111% in assay [5]. Besides, the growth in assay [6] was 101%.

Turning to `C=C(CN1CC=CCC1)[C@@H]1CC[C@]2(C(=O)OC)CC[C@]3(C)[C@H](CC[C@@H]4[C@@]5(C)CC[C@H](OC(C)=O)C(C)(C)[C@@H]5CC[C@]43C)[C@@H]12`, the growth in assay [1] was 85.6%; in assay [2], 90.7%; in assay [7], 102%; in assay [3], 88.2%; in assay [4] it was 86.7%; in assay [5] it was 108%. The growth in assay [6] is 78.6%.

Consider `C#CC[C@@H]1C[C@]2(C)[C@H]3CC[C@@H]4[C@H]5C(C(=C)C)CC[C@]5(C(=O)NCCCCCCCCN)CC[C@@]4(C)[C@]3(C)CC[C@H]2C(C)(C)[C@H]1OC(C)=O` (stereo partly drawn), for which the growth in assay [1] is 97.5%; in assay [2], 76.5%; in assay [7], -2.59% (active); in assay [3], -18.9% (active); in assay [4] it was -88.5% (active); in assay [5], 91.1%. The growth in assay [6] was 61.9%.

For the molecule `COc1ccc(C(=O)/C=C/c2cn(-c3ccccc3)nc2-c2cccc(Nc3ccnc4cc(Cl)ccc34)c2)cc1`, the growth in assay [1] was 100%; in assay [2], 66%; in assay [7], 97.8%; in assay [3], 85.8%; in assay [4], 91.9%; in assay [5], 109%. In assay [6], the growth is 94.9%.

In the case of `Brc1cccc(-n2ncc3c(Nc4ccc(-c5nnc(-c6ccccc6)o5)cc4)ncnc32)c1`, the growth in assay [1] was 101%; in assay [2] it was 106%; in assay [7] it was 99.5%; in assay [3], 99.5%; in assay [4] it was 94.7%; in assay [5], 100%. Besides, in assay [6], the growth was 102%.

On to `COc1ccc(/C=c2\c(=O)n(-c3ccccc3)c3nn4c(=O)c(=O)[nH]nc4n23)cc1`, for which the growth in assay [1] was 105%; in assay [2], 112%; in assay [7] it was 106%; in assay [3] it was 102%; in assay [4], 102%; in assay [5], 108%. Moreover, the growth in assay [6] was 109%.

As for `O=C(CS)OCC(COC(=O)CS)(COC(=O)CS)COC(=O)CS`, the growth in assay [1] is 108%; in assay [2], 78.8%; in assay [7] it was 107%; in assay [3], 75.9%; in assay [4], 79.6%; in assay [5] it was 92.2%. Moreover, the growth in assay [6] was 67.5%.

`COc1ccc(/C(=C\c2cc(OC)c(OC)c(OC)c2)C(=O)N2CCNCC2)cc1`: the growth in assay [1] was 104%; in assay [2], 98.2%; in assay [7] it was 97.6%; in assay [3] it was 95.5%; in assay [4], 94.5%; in assay [5] it was 104%. Moreover, the growth in assay [6] was 94.2%.

With `CCNC(=S)N(Cc1ccccc1)Cc1ccccc1`, the growth is 119% in assay [1]; 105% in assay [2]; 115% in assay [7]; 107% in assay [3]; 110% in assay [4]; 98.3% in assay [5]. Also, in assay [6], the growth was 114%.

Take `Oc1ccc(CCCCCCc2ccc(O)cc2)cc1`: the growth is 50.3% in assay [1]; 71.4% in assay [2]; 58.1% in assay [7]; 35.9% in assay [3]; 66.8% in assay [4]; 92.3% in assay [5]. Besides, in assay [6], the growth was 59%.

For `CCCCN(CCCC)CCC(O)c1cc2ccc(C(F)(F)F)cc2c2cc(C(F)(F)F)ccc12` (stereo not drawn), the growth was 91.3% in assay [1]; 54.2% in assay [2]; 40.4% in assay [7]; 6.74% (active) in assay [3]; 30.5% in assay [4]; -34.8% (active) in assay [5]. In addition, the growth in assay [6] was 12.9%.

For the molecule `CN1CCN(Cc2ccc(NC(=O)c3cncc(C#Cc4ncc5cnccn45)c3)cc2C(F)(F)F)CC1`, the growth in assay [1] is 63.7%; in assay [2] it was 39.3%; in assay [3], 36%; in assay [4] it was 16.6%; in assay [5], 43.1%; in assay [6], 13.2%.

Turning to `Nc1n[nH]c2ccc([C@@H]3Nc4c(F)cc5[nH]ncc5c4[C@H]4C5CCC(C5)[C@@H]34)cc12` (stereo partly drawn), the growth in assay [1] was 27%; in assay [2], -11.5% (active); in assay [7], 21.8%; in assay [3], 18.5%; in assay [4] it was 7.44% (active); in assay [5], 28.1%. In assay [6], the growth is 10.4%.

Turning to `COC(=O)C(CCC(=O)CCl)N1C(=O)c2ccccc2C1=O` (stereo not drawn), the growth in assay [1] is 55.7%; in assay [2], 35.2%; in assay [7] it was 32.9%; in assay [3], 26.2%; in assay [4], 25%; in assay [5] it was 89.4%. Also, the growth in assay [6] was 101%.

For `C#CC[C@@H]1C[C@]2(C)[C@H]3CC[C@@H]4[C@H]5C(C(=C)C)CC[C@]5(C(=O)NCCCN5CCN(CCCN)CC5)CC[C@@]4(C)[C@]3(C)CC[C@H]2C(C)(C)[C@H]1OC(C)=O` (stereo partly drawn), the growth in assay [1] was 75.6%; in assay [2] it was -73.3% (active); in assay [7] it was -79.4% (active); in assay [3] it was -75.4% (active); in assay [4] it was -95.3% (active); in assay [5], -23.5% (active). The growth in assay [6] was -74.6% (active).

As to `O=C(Nc1ccc(Oc2ccc(Nc3nc4ccccc4s3)cc2)cc1)Nc1ccc(Cl)c(C(F)(F)F)c1`, the growth is -1.46% (active) in assay [1]; 0.432% (active) in assay [2]; 8.67% (active) in assay [7]; 4.73% (active) in assay [3]; 0.0223% (active) in assay [4]; 2.48% (active) in assay [5]. Also, the growth in assay [6] is 0.448% (active).

Turning to `C#CC[C@@H]1C[C@]2(C)[C@H]3CC=C4[C@H]5[C@@H](C)[C@H](C)CC[C@]5(C(=O)NCCCCN)CC[C@@]4(C)[C@]3(C)CC[C@H]2C(C)(C)[C@H]1OC(C)=O`, the growth in assay [1] is 93.8%; in assay [2], 40%; in assay [7], 20.1%; in assay [3] it was 12.2%; in assay [4], -56.4% (active); in assay [5] it was 30%. The growth in assay [6] was 38.3%.
